In PubChem BioAssay (Tox21) one finds Potency and activation data, which are given here for 40 compounds.

Each structure is given as a SMILES string. Records with an inconclusive call do not appear. Where a call stands in place of a potency, no number is given. Values without a mark were called inactive. Active and inactive are the calls of the source. Calls follow the shape of the full dose curve.

Chain of Peroxisome proliferator-activated receptor delta (Homo sapiens) (Q03181 whole entry, looked up): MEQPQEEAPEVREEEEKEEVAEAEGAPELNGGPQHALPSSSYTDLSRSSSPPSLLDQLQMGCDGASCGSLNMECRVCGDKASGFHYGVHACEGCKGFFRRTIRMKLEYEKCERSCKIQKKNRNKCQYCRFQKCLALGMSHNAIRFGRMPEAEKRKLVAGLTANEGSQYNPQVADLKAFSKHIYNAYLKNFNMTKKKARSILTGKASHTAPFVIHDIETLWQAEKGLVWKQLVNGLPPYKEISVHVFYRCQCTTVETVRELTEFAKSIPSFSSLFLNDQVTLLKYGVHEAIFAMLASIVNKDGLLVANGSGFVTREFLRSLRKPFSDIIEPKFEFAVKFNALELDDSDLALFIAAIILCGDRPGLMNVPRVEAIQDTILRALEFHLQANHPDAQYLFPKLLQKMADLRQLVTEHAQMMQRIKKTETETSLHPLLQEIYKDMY

The assay has as its target Peroxisome proliferator-activated receptor delta (Homo sapiens) (UniProt Q03181). Nature of the assay: qHTS assay to identify small molecule agonists of the peroxisome proliferator-activated receptor delta (PPARd) signaling pathway (AID 743212). The settings on record: HEK293H PPARd-UAS-bla, beta-lactamase FRET ratio, 17 h; series mostly up to 62.6 µM. The text has this: U.S. Tox21 Program National Center for Advancing Translational Sciences [NCATS] NIH Chemical Genomics Center [NCGC] U.S. Environmental Protection Agency [EPA] National Institutes of Environmental Health Sciences [NIEHS] National Toxicology Program [NTP] U.S. Food and Drug Administration [FDA] Tox21 Assay Overview: The peroxisome proliferator-activated receptors (PPARs) are lipid-activated transcription factors of the nuclear receptor superfamily with three distinct subtypes namely PPAR alpha, PPAR delta (PPARd) and PPAR gamma. All these subtypes heterodimerizes with Retinoid X receptor (RXR) and have different physiological functions. […] To identify the compounds that activate PPAR-delta signaling, GeneBLAzer PPAR delta UAS-bla HEK293H cell line (Invitrogen, Carlsbad, CA, USA) containing a beta-lactamase reporter gene under the control of an Upstream Activator Sequence (UAS) was used to screen the Tox21 compound library.
Tox21 Assay Protocol Summary: PPARd-bla cells were dispensed at 3000 cells/6uL/well in 1536-well black wall/clear bottom plates using a Multidrop Combi (Thermo Fisher Scientific, Waltham, MA) dispenser. After the assay plates were incubated at 37 C and 5% CO2 for 5 h, 23 nL of compounds dissolved in DMSO, positive controls or DMSO only was transferred to the assay plate by a Pintool station (Kalypsys, San Diego, CA). The assay plates were incubated at 37C for 17 h. After 1 uL of LiveBLAzerTM B/G FRET substrate was added using a Bioraptr Flying Reagent Dispenser (FRD) workstation (Beckman Coulter, Indianapolis, IN, USA), the plates were incubated at room temperature for 2 h, and fluorescence intensity was measured by an Envision plate reader (PerkinElmer, Shelton, CT).
A general note: Quantitative high-throughput screening tests each substance at several concentrations.
Consider `CC1(C)C(=O)NC(=O)N1CO`, for which the Potency result was “inactive”.
For the compound `CCCCCCCCCCCCSC#N`, the Potency result was “inactive”.
The same measure, in the same setting: with `CCCCCCCCC(=O)OCC(C)OC(=O)CCCCCCCC` (stereo not given) the entry was “inactive”; with `CCC(C)CCCC(C)(C)O` (stereo not given), “inactive”; with `N#Cc1ccc(CC(=O)c2cccc(C(F)(F)F)c2)cc1`, “inactive”.
Same read-out and setting: with `CC(Cc1ccccc1)(NC(=O)CN)c1ccccc1` (stereo not given) the entry was “inactive”; with `C[C@H](CN1CCCC1)C(=O)c1ccc(C(F)(F)F)cc1`, “inactive”; with `CS(C)=O`, “inactive”.
On the same count and under the same terms, next, `O=P(c1ccccc1)(c1ccccc1)c1ccccc1`: “inactive”; `CC(C)(C(=O)O)c1ccc(C(O)CCCN2CCC(C(O)(c3ccccc3)c3ccccc3)CC2)cc1` (stereo not given): “inactive”.
Consider `CCN(CC)CC(=O)OCC(=O)[C@@]1(O)CC[C@H]2[C@@H]3CCC4=CC(=O)CC[C@]4(C)[C@H]3[C@@H](O)C[C@@]21C`, for which the Potency entry is “inactive”.
With `Cc1ccccc1CCO`, the Potency entry is “inactive”.
Same read-out and setting: with `c1ccc(CCNc2nc(-c3ccccc3)cs2)cc1` the entry was “inactive”.
As to `CCCCOc1ccc(N)cc1`, the Potency entry is “inactive”.
Same read-out and setting: with `FC1(F)C(F)(F)C(F)(F)C2(F)C(F)(C1(F)F)C(F)(F)C(F)(F)C1(F)C(F)(F)C(F)(F)C(F)(F)C(F)(F)C12F` (stereo not given) the entry was “inactive”.
For the compound `Sc1nc(S)nc(S)n1`, the Potency entry was “inactive”.
For the compound `O=C1C=CCCC1`, the Potency entry was “inactive”.
Same read-out and setting: next, `Cc1ccc(NC=O)c(C)c1`: “inactive”; `COc1cccc([C@H](O)C2CCN(CCc3ccc(F)cc3)CC2)c1OC`: “inactive”.
Turning to `O=C(Cl)c1cc(Cl)cc(Cl)c1`, the Potency result was “inactive”.
Same read-out and setting: with `O=C(OC1C[C@H]2CC[C@@H](C1)[N+]21CCCC1)C(O)(c1ccccc1)c1ccccc1` (stereo not given in full) the entry was “inactive”.
For `O=C(O)c1ccc2cc(O)ccc2c1`, the Potency result was “inactive”.
As for `CC[C@H](NC(C)C)[C@H](O)c1ccc(O)c2[nH]c(=O)ccc12`, the Potency result is “inactive”.
Regarding `CC(CCl)OC(C)CCl` (stereo not given), the Potency entry was “inactive”.
Still for that read-out and setting: next, `CCCCCCOC(=O)c1ccccc1`: “inactive”.
Same read-out and setting: next, `C=CC(C)CCC=C(C)C` (stereo not given): “inactive”; `O=C1c2ccccc2C(=O)c2c1ccc(O)c2O`: “inactive”; `COc1ccc(CN(CCN(C)C)c2ncccn2)cc1`: “inactive”.
Consider `CCOC(OCC)OCC`, for which the Potency entry was “inactive”.
Still for that read-out and setting: with `CC(C)=CCCC(C)C=O` (stereo not given) the entry was “inactive”; with `C=Cc1ccc(C=C)cc1`, “inactive”.
Regarding `CCCCCCCCCCCCCCCCCCCl`, the activation is 0.183% [at 5.95 µM].
Consider `CCC[Si](OC)(OC)OC`, for which the Potency result was “inactive”.
As for `OCCOc1cccc(OCCO)c1`, the Potency entry was “inactive”.
The same measure, in the same setting: with `CC1(C)CC(=O)CC(C)(C)N1` the entry was “inactive”; with `CC(C)=CCC[C@H](C)CCO`, “inactive”; with `Oc1ccc(CCNCCCCCCNCCc2ccccc2)cc1O`, “inactive”.
As for `CO[C@@H]1COCC[C@@H]1N[C@@H]1CC[C@@](C(=O)N2CCc3ncc(C(F)(F)F)cc3C2)(C(C)C)C1`, the Potency entry is “inactive”.
The same measure, in the same setting: next, `CC(C)Cc1nccs1`: “inactive”; `CCCCC(CC)COCCC#N` (stereo not given): “inactive”.
